Pf Dd2 growth: Plasmodium falciparum Dd2 growth inhibition | P. falciparum Dd2 growth, SYBR Green, 72 h | actives 4.3% (n = 120,000) | Potency, µM (top dose mostly 28.9 µM), for the others: top-dose activity, negative = inhibition, hits mostly inhibitors; active = well fitted inhibition curve with a large enough effect;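 also: plate controls were DMSO vehicle for no effect and reference drug for full effect; nearly all actives have a fitted effect of over 65% in size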
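Infected erythrocytes (Dd2, 0.3% parasitemia, 2.5% hematocrit final) are added to compound in RPMI-1640/Albumax II medium, grown 72 h at 37C in low oxygen, then lysed with saponin/Triton-X containing SYBR Green and read by fluorescence.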
* = called active by the depositor; i = inactive; [ ] = another dose, or the depositor's remark. Many of the other results were omitted from the sample, so hits are more common in it than they were. Potency is read from the fitted curve at half-maximal effect.

SMILES | Pf Dd2 growth
CCCCC1CCC(C(=O)NCC2CCN(c3cnn(C)c(=O)c3)C2)CC1 (centres undefined) | -20%
CCC1=NS(=O)(=O)c2cc(NC(=O)C3CC3)ccc2N1CCOC | -16%
COc1cccc(N2CCN(c3ncnc4onc(-c5ccc(Cl)cc5)c34)CC2)c1 | i
Cn1nc(C2CCNCC2)n(CCc2ccccc2)c1=O | 3%
Cc1cccc(Cn2c(=O)n(Cc3ccccc3)c(=O)c3oc4ccccc4c32)c1 | -7%
Cc1ccccc1CCC1CCCN(C(=O)c2ccccc2-c2nn[nH]n2)C1 (centres undefined) | -14%
Cc1ccc(-n2nc(C)c(C(=O)NCCCN3CCN(c4ccc(F)cc4)CC3)c2-n2cccc2)cc1 | i
Cc1ncccc1C(=O)NCC12CCCC=C1NC(=O)CC2 (centres undefined) | 8%
CCN(CC)Cc1nc(C2(O)CCN(Cc3ccccc3)CC2)cs1 | -16%[44.1 µM]
CC(C)(C)NS(=O)(=O)c1ccccc1-c1ccc(Cn2ccnc2)cn1 | i
COCC(=O)N1CCc2nc(C(C)C)nc(-c3ccc(OC)cc3)c2CC1 | -11%
O=C(Cn1ccn2nc(-c3ccccc3)c(CO)c2c1=O)NCCc1ccc(Cl)cc1 | -6%
Cc1ccc2c(n1)N(C)[C@H](CO)CCN(Cc1ccc(F)cc1)C2 | -3%[44.1 µM]
COc1ccc(S(=O)(=O)Nc2ccc(C)n(CC(=O)NC(C)C)c2=O)cc1 | i
Cc1cc(F)ccc1OC1CN(CC2CCCCC2)C1 | 8.9µM*
O=C(c1ccc(N2CC3CC(C2)[C@H]2CCCC(=O)N2C3)nc1)N1CCCC1 (some centres undefined) | 10%
CC1(c2ccccc2)N(Cc2ncccn2)C(=O)OC12CCN(C(=O)Cc1ccc(Cl)cc1)CC2 (centres undefined) | 13µM*
Cc1c(CNCCCc2ccccc2)c(C(=O)O)c(C)n1Cc1ccc(Cl)cc1 | 8.9µM*
N#Cc1ccc(C(=O)Nc2ccc3c(c2)N(C2CCCC2)C(=O)c2ccccc2S3)cc1 | 11µM*
Cc1noc(C)c1-c1cc2cc(C(C)C)oc2c(Nc2ccn(C)n2)n1 | -2%[44.1 µM]
O=C(NCc1ccccc1)Nc1cccn2ncnc12 | -10%
O=C(CC1CCCC1)NC1CCN(c2cnn(Cc3ccccc3)c(=O)c2)CC1 | i
COc1ccc(-c2c3c(nc4sc(C(=O)Nc5ccc(Cl)cc5)c(N)c24)CC(C)(C)CC3=O)cc1 | 0.063µM*
Cc1ccc(C(=O)CSc2nc3cc(C(=O)NC4CCCC4)ccc3c(=O)n2CC2CCCO2)c(C)c1 (centres undefined) | -3%
COc1ccc(CNC(=O)c2nc3nc(-c4ccccc4)c(Cl)cc3n2C)cc1OC | 9%[44.1 µM]
SMILES | Pf Dd2 growth
CCSc1nc(-c2ccccc2)nc2c1Cc1c(CO)cnc(C)c1O2 | 11%
C[C@H]1[C@@H]2[C@@H](O)C([C@H](C)C(=O)N3CCC(Cc4ccccc4)CC3)CC[C@@]2(C)CC[C@@H]1NC(=O)c1cnccn1 (some centres undefined) | -6%
CCn1c(=O)n(CC)c2cc(N3CCCCC3)c(NC(=O)Nc3cc(Cl)ccc3OC)cc21 | 8.9µM*
Cc1cc(OCC(=O)NCC2(N3CCOCC3)CCCCC2)ccc1Cl | i
CCCNC(=O)C1COC2(CCN(C(=O)c3ccccc3C)CC2)N1C(=O)c1cccc(F)c1 (centres undefined) | -2%
COc1ccc(C(=O)N2CCCC(Cc3noc(-c4cnccn4)n3)C2)cc1 (centres undefined) | 16%
CCN1CCN(C(=O)Cn2ncc3c4ccccc4n(Cc4ccccc4F)c3c2=O)CC1 | 11µM*
CN(C)C(=O)c1n[nH]c2c1CN(C(=O)c1cccc(Br)c1)CC2 | i
COc1cccc(-n2c(-c3ccccc3F)nc3c(cnn3-c3ccc(C)cc3)c2=O)c1 | 8.9µM*
Cc1cc(Nc2cccc(C(F)(F)F)c2)nc2ccc(NC(=O)c3ccc(N(C)C)cc3)cc12 | 2.8µM*
O=C(C1CC1)N1CCN(c2nc3ncccc3o2)CC1 | 14%[44.1 µM]
CCCCN(CCC(=O)NCc1ccco1)C(=O)c1cc(C)oc1C | -8%
Cc1ccc(C(=O)Nc2ccc(F)cc2)cc1S(=O)(=O)N1CCCCCC1 | -37%
COc1cccc(CNC(=O)N2CC3CC(C2)[C@H]2CCCC(=O)N2C3)c1 (some centres undefined) | 0%
COC(=O)c1c(NC(=O)COc2ccc(OC)cc2)sc2c1CCC(C)C2 (centres undefined) | -1%
C#CCNC(=O)C[C@@H]1c2nc(NC(=O)c3c(F)cccc3F)sc2C[C@@H]2[C@](C)(CO)[C@H](O)CC[C@]21C | i
COC(=O)c1ccc(OCC2c3cc(OC)c(OC)cc3CCN2C(=O)c2ccc(F)cc2)cc1 (centres undefined) | 11µM*
COc1ccc(CN2CC3(CCN(C(=O)CCc4nc5ccccc5[nH]4)CC3)C2=O)cc1 | i
CC(=O)Nc1ccc(CN2CCC3(Cc4ccccc4NC3=O)C2)cc1 (centres undefined) | i
COc1ccc(C(=O)N2CCC(C(=O)Nc3ccc(OC)cc3OC)CC2)cc1 | 52%
CC(C)NC(=O)c1ccccc1OCC1CCCNC1 (centres undefined) | i
COc1cccc(Nc2cc(C)nc3nc(-c4ccc(Cl)cc4)nn23)c1 | 16%
O=C(NC1CCN(c2cc(-c3ccc(Cl)cc3)[nH]n2)C1)c1cccnc1 (centres undefined) | i
COc1cccc(CC(=O)N2CCCn3nc(C)c(-c4ccccc4Oc4ccccc4)c32)c1 | 13µM*
